# Results from the supplement of paper PMC8728848.
# Shown is part of a subset that was picked to be rich in the strongest signals.
# B1: TLEC1 (Arabidopsis thaliana), Q9C5Q9 (protein)
# chain: MSGASSVSSICSSNVSLIPTGPQVFINFRGKDLRKGFMSFLKPALKKEKINVFIDEQEERGKYLISLFDTIGESKIALVIFSEGYCESHWCMDELVKIKEYMDQNRLIIIPIFYRLDLDVVKDLTGKFGDNFWDLVDKYQPEPKKLHKWTEALFSVCELFSLILPKHSDISDRDFVKSIVKAVKKVQKNFFQRRNGEIEYQDFSVPACKLTITMHESPNEEAVQVTVLNEFYQMKNQSPVPSYEFKFWVDLTRPKGNVFMIDARDLSIAWSEDSNHWTWLPLPNQNSNESVMEIAFLKSASWLDVAGKFDTRYLTPRTRYEVVFVVKLEYTFEWETLVKLKLDLPNTWEKPQEQSVDMFDYISDQWLDIPVGEFTTSKKNVGEISFAMYEHECQLWKSGLFVKGVTIRPKY
# B2: Angptl4 (Homo sapiens), Q9BY76 (protein)
# chain: MSGAPTAGAALMLCAATAVLLSAQGGPVQSKSPRFASWDEMNVLAHGLLQLGQGLREHAERTRSQLSALERRLSACGSACQGTEGSTDLPLAPESRVDPEVLHSLQTQLKAQNSRIQQLFHKVAQQQRHLEKQHLRIQHLQSQFGLLDHKHLDHEVAKPARRKRLPEMAQPVDPAHNVSRLHRLPRDCQELFQVGERQSGLFEIQPQGSPPFLVNCKMTSDGGWTVIQRRHDGSVDFNRPWEAYKAGFGDPHGEFWLGLEKVHSITGDRNSRLAVQLRDWDGNAELLQFSVHLGGEDTAYSLQLTAPVAGQLGATTVPPSGLSVPFSTWDQDHDLRRDKNCAKSLSGGWWFGTCSHSNLNGQYFRSIPQQRQKLKKGIFWKTWRGRYYPLQATTMLIQPMAAEAAS
# How the values were obtained:
# Assay in all cases: glycan array binding signal (z-score within array); higher = stronger binding
# Settings in all cases: glycan notation: IUPAC condensed, linker removed
# [1] = target: Fuc(a1-2)Gal(b1-3)GalNAc(b1-3)Gal
# In short: (§1)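 Negative Z-scores can be read as non-binding. The Z-score is calculated within each array and then averaged across arrays of one protein sequence at different concentrations or buffers and across linkers. Arrays, 3228 in all, were curated from the Consortium for Functional Glycomics database and kept only where the protein sequence was available.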
# [2] = target: Fuc(a1-2)Gal(b1-3)[Fuc(a1-4)]GlcNAc
# In short: as §1
# Fuc(a1-2)Gal(b1-4)Glc = target: Fuc(a1-2)Gal(b1-4)Glc
# In short: as §1
# [3] = target: Fuc(a1-2)Gal(b1-4)GlcNAc(b1-3)Gal(b1-4)GlcNAc
# In short: as §1
# [4] = target: Fuc(a1-2)Gal(b1-4)[Fuc(a1-3)]GalNAc(b1-3)Gal(b1-4)[Fuc(a1-3)]GlcNAc
# In short: as §1
# Fuc(a1-2)[Gal(a1-3)]Gal = target: Fuc(a1-2)[Gal(a1-3)]Gal
# In short: as §1
# [5] = target: Fuc(a1-2)[Gal(a1-3)]Gal(b1-4)Glc
# In short: as §1
# [6] = target: Fuc(a1-2)[GalNAc(a1-3)]Gal(b1-3)GlcNAc
# In short: as §1
# Fuc(a1-3)GlcNAc = target: Fuc(a1-3)GlcNAc
# In short: as §1
# [7] = target: Gal(a1-3)[Gal(a1-4)]Gal(b1-4)GlcNAc
# In short: as §1
# Gal(a1-4)Gal(b1-4)GalNAc = target: Gal(a1-4)Gal(b1-4)GalNAc
# In short: as §1
# [8] = target: Gal(b1-3)[GlcNAc(b1-6)]GalNAc
# In short: as §1
# Gal(b1-4)GlcNAc = target: Gal(b1-4)GlcNAc
# In short: as §1
# Gal3S(b1-4)Glc6S = target: Gal3S(b1-4)Glc6S
# In short: as §1
# Gal3S6S(b1-4)GlcNAc6S = target: Gal3S6S(b1-4)GlcNAc6S
# In short: as §1
# Gal6S(b1-4)Glc6S = target: Gal6S(b1-4)Glc6S
# In short: as §1
# GalNAc(a1-3)Gal = target: GalNAc(a1-3)Gal
# In short: as §1
# Glc(a1-4)Glc = target: Glc(a1-4)Glc
# In short: as §1
# [9] = target: GlcNAc(b1-2)Gal(b1-3)GlcNAc
# In short: as §1
# [10] = target: Man(a1-2)Man(a1-2)Man(a1-3)Man
# In short: as §1
# [11] = target: Man(a1-2)Man(a1-2)Man(a1-3)[Man(a1-2)Man(a1-6)[Man(a1-3)]Man(a1-6)]Man(b1-4)GlcNAc(b1-4)GlcNAc
# In short: as §1
# Man(a1-3)[Man(a1-6)]Man = target: Man(a1-3)[Man(a1-6)]Man
# In short: as §1
# [12] = target: Neu5Ac(a2-3)Gal(b1-3)[Fuc(a1-4)]GlcNAc
# In short: as §1
# [13] = target: Neu5Ac(a2-3)Gal(b1-4)[Fuc(a1-3)]GlcNAc6S
# In short: as §1
# [14] = target: Neu5Ac(a2-3)[GalNAc(b1-4)]Gal(b1-4)Glc
# In short: as §1
# [15] = target: Fuc(a1-2)Gal(b1-4)GlcNAc(b1-3)Gal(b1-4)GlcNAc(b1-3)Gal(b1-4)GlcNAc
# In short: as §1
# Fuc(a1-2)Gal6S(b1-4)Glc = target: Fuc(a1-2)Gal6S(b1-4)Glc
# In short: as §1
# [16] = target: Fuc(a1-2)[Gal(a1-3)]Gal(b1-4)GlcNAc
# In short: as §1
# [17] = target: Fuc(a1-3)[Gal(b1-4)]GlcNAc6S
# In short: as §1
# [18] = target: Gal(a1-3)Gal(b1-4)[Fuc(a1-3)]GlcNAc
# In short: as §1
# Gal(b1-3)Gal = target: Gal(b1-3)Gal
# In short: as §1
# [19] = target: Gal(b1-3)[Fuc(a1-4)]GlcNAc(b1-3)Gal(b1-4)[Fuc(a1-3)]GlcNAc
# In short: as §1
# [20] = target: Gal(b1-4)GlcNAc(b1-3)Gal(b1-4)Glc
# In short: as §1
# [21] = target: Gal(b1-4)GlcNAc(b1-3)Gal(b1-4)[Fuc(a1-3)]GlcNAc(b1-3)Gal(b1-4)[Fuc(a1-3)]GlcNAc
# In short: as §1
# [22] = target: Gal(b1-4)GlcNAc(b1-3)[GlcNAc(b1-6)]Gal(b1-4)GlcNAc
# In short: as §1
# Gal3S(b1-4)Glc = target: Gal3S(b1-4)Glc
# In short: as §1
# GalNAc(b1-3)Gal = target: GalNAc(b1-3)Gal
# In short: as §1
# GalNAc(b1-4)GlcNAc = target: GalNAc(b1-4)GlcNAc
# In short: as §1
# Kdn(a2-3)Gal(b1-3)GlcNAc = target: Kdn(a2-3)Gal(b1-3)GlcNAc
# In short: as §1
# [23] = target: Man(a1-3)[Man(a1-6)]Man(a1-6)[Man(a1-2)Man(a1-3)]Man(b1-4)GlcNAc(b1-4)GlcNAc
# In short: as §1
# [24] = target: Neu5Ac(a2-3)Gal(b1-3)GlcNAc6S
# In short: as §1
# [25] = target: Neu5Ac(a2-3)Gal(b1-4)GlcNAc(b1-3)Gal(b1-3)GlcNAc
# In short: as §1
# [26] = target: Neu5Ac(a2-3)Gal6S(b1-4)[Fuc(a1-3)]GlcNAc
# In short: as §1
# Neu5Ac(a2-3)GalNAc = target: Neu5Ac(a2-3)GalNAc
# In short: as §1
# [27] = target: Neu5Ac(a2-6)Gal(b1-4)GlcNAc(b1-2)Man(a1-6)[Gal(b1-4)GlcNAc(b1-2)Man(a1-3)]Man(b1-4)GlcNAc(b1-4)GlcNAc
# In short: as §1
# [28] = target: Neu5Ac(a2-6)Gal(b1-4)GlcNAc(b1-3)Gal(b1-4)[Fuc(a1-3)]GlcNAc(b1-3)Gal(b1-4)[Fuc(a1-3)]GlcNAc
# In short: as §1
# [29] = target: Neu5Ac(a2-8)Neu5Ac(a2-8)Neu5Ac
# In short: as §1
binder,measurement,setting,value
B1,glycan array binding signal (z-score),[1],0.538
same,glycan array binding signal (z-score),[2],-0.075
same,glycan array binding signal (z-score),Fuc(a1-2)Gal(b1-4)Glc,1.08
same,glycan array binding signal (z-score),[3],0.966
same,glycan array binding signal (z-score),[4],1.49
same,glycan array binding signal (z-score),Fuc(a1-2)[Gal(a1-3)]Gal,-0.268
same,glycan array binding signal (z-score),[5],-0.089
same,glycan array binding signal (z-score),[6],0.897
same,glycan array binding signal (z-score),Fuc(a1-3)GlcNAc,1.82
same,glycan array binding signal (z-score),[7],-0.228
same,glycan array binding signal (z-score),Gal(a1-4)Gal(b1-4)GalNAc,-0.13
same,glycan array binding signal (z-score),[8],-0.317
same,glycan array binding signal (z-score),Gal(b1-4)GlcNAc,-0.385
same,glycan array binding signal (z-score),Gal3S(b1-4)Glc6S,1.16
same,glycan array binding signal (z-score),Gal3S6S(b1-4)GlcNAc6S,12.3
same,glycan array binding signal (z-score),Gal6S(b1-4)Glc6S,1.65
same,glycan array binding signal (z-score),GalNAc(a1-3)Gal,-0.288
same,glycan array binding signal (z-score),Glc(a1-4)Glc,-0.148
same,glycan array binding signal (z-score),[9],-0.386
same,glycan array binding signal (z-score),[10],-0.005
same,glycan array binding signal (z-score),[11],-0.509
same,glycan array binding signal (z-score),Man(a1-3)[Man(a1-6)]Man,-0.105
same,glycan array binding signal (z-score),[12],-0.525
same,glycan array binding signal (z-score),[13],-0.464
same,glycan array binding signal (z-score),[14],-0.46
B2,glycan array binding signal (z-score),[1],5.26
same,glycan array binding signal (z-score),[15],0.616
same,glycan array binding signal (z-score),Fuc(a1-2)Gal6S(b1-4)Glc,-0.253
same,glycan array binding signal (z-score),[16],0.087
same,glycan array binding signal (z-score),Fuc(a1-3)GlcNAc,-0.446
same,glycan array binding signal (z-score),[17],-0.527
same,glycan array binding signal (z-score),[18],-0.522
same,glycan array binding signal (z-score),Gal(b1-3)Gal,0.531
same,glycan array binding signal (z-score),[19],-0.192
same,glycan array binding signal (z-score),[8],-0.215
same,glycan array binding signal (z-score),[20],-0.407
same,glycan array binding signal (z-score),[21],3.98
same,glycan array binding signal (z-score),[22],-0.27
same,glycan array binding signal (z-score),Gal3S(b1-4)Glc,-0.052
same,glycan array binding signal (z-score),GalNAc(b1-3)Gal,-0.523
same,glycan array binding signal (z-score),GalNAc(b1-4)GlcNAc,-0.398
same,glycan array binding signal (z-score),Kdn(a2-3)Gal(b1-3)GlcNAc,0.691
same,glycan array binding signal (z-score),[23],5.32
same,glycan array binding signal (z-score),[24],7.07
same,glycan array binding signal (z-score),[12],-0.272
same,glycan array binding signal (z-score),[25],-0.262
same,glycan array binding signal (z-score),[26],-0.53
same,glycan array binding signal (z-score),Neu5Ac(a2-3)GalNAc,-0.954
same,glycan array binding signal (z-score),[27],4.1
same,glycan array binding signal (z-score),[28],0.162
same,glycan array binding signal (z-score),[29],-0.016
